Drawing on PMC10812921, “Transcriptional Coactivator BOB1 (OBF1, OCA-B) Modulates the Specificity of DNA Recognition by the POU-Domain Factors OCT1 and OCT2 in a Monomeric Configuration”, this text covers binding signal for 16 sequences.

One assay addresses POU1 (OCT1 POU domain) (human, UniProt P14859 260-458). Kind of assay: EMSA-SELEX-seq; no BOB1; 20 mM Tris-HCl pH 7.6, 140 mM NaCl, 10% glycerol, 0.5 mM EDTA, 0.05% Triton X-100, 0.1 mg/mL BSA, 0.1 mg/mL poly(dI-dC), 5 mM DTT, room temperature, 20 min; high values mean tight binding. Conditions: protein: recombinant; dsDNA, one strand shown. In a few lines:
(§1)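 With or without 28 ng coactivator protein, 30 ng of tagged POU-domain protein was combined with 300 ng of a PCR-amplified double-stranded random 35-nt library in 20 μL Tris–HCl pH 7.6 binding buffer for 20 min at RT. The protein came from E. coli BL21 and had been purified under denaturing conditions and renatured. Four rounds of cutting complex bands from native 6% PAGE, elution and PCR amplification preceded Illumina sequencing. The binding preference figure is the percentage of sequenced 8-mers matching a motif pattern.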
On the technique in general: In EMSA bound probe runs differently from free probe, usually more slowly.

For the next assay, the target named is T1, POU2 (OCT2 POU domain) (human, UniProt P09086 175-386).
T1 sequence: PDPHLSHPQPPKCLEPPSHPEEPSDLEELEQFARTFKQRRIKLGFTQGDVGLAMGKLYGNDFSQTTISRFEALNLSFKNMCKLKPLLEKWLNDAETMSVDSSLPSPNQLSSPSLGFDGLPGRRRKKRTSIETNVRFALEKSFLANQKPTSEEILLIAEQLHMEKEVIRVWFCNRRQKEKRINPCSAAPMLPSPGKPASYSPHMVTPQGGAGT
The assay is described as above. Conditions: protein: recombinant; dsDNA, one strand shown. The essentials: as §1

Assay [1] deals with POU1 (OCT1 POU domain);BOB1 (OBF1, OCA-B) (human;human, UniProt P14859;Q16633 260-458;1-256, |). Kind of assay: EMSA-SELEX-seq; with BOB1 (ternary complex band); 20 mM Tris-HCl pH 7.6, 140 mM NaCl, 10% glycerol, 0.5 mM EDTA, 0.05% Triton X-100, 0.1 mg/mL BSA, 0.1 mg/mL poly(dI-dC), 5 mM DTT, room temperature, 20 min; high values mean tight binding. Particulars: protein: recombinant;recombinant; copies: 1;1; dsDNA, one strand shown. In a few lines: as §1

Assay [2] deals with T2, POU2 (OCT2 POU domain);BOB1 (OBF1, OCA-B) (human;human, UniProt P09086;Q16633 175-386;1-256, |).
T2 sequence 1: T1 sequence
T2 sequence 2: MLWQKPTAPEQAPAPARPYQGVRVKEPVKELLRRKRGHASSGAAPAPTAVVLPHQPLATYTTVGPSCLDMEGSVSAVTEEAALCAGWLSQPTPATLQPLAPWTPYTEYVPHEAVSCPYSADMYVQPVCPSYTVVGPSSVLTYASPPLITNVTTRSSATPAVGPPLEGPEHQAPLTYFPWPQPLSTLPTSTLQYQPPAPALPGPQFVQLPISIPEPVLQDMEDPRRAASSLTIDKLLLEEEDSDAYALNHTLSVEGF
The description is as above. Particulars: protein: recombinant;recombinant; copies: 1;1; dsDNA, one strand shown. In a few lines: as §1

Sequence of POU1 (OCT1 POU domain) (P14859 260-458): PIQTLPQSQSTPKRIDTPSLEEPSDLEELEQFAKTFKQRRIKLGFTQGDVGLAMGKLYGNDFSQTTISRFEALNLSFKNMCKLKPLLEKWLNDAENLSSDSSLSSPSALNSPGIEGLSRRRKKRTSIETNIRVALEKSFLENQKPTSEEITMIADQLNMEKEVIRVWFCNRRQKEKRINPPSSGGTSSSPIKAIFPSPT

Consider ACTATAAC, for which the binding signal with POU1 (OCT1 POU domain) was 0.0156 % of ANNNNAAN 8-mers; in the assay with POU2 (OCT2 POU domain), 0.0196 % of ANNNNAAN 8-mers; in assay [1] it was 0.023 % of ANNNNAAN 8-mers; in assay [2], 0.0239 % of ANNNNAAN 8-mers.
In the same order, the values of AGTCGAAC are 0.0221 % of ANNNNAAN 8-mers, 0.0224 % of ANNNNAAN 8-mers, 0.0199 % of ANNNNAAN 8-mers and 0.0239 % of ANNNNAAN 8-mers.
As for ATCATAAG, the binding signal with POU1 (OCT1 POU domain) was 0.0496 % of ANNNNAAN 8-mers; in the assay with POU2 (OCT2 POU domain) it was 0.0581 % of ANNNNAAN 8-mers; in assay [1] it was 0.0379 % of ANNNNAAN 8-mers; in assay [2] it was 0.0421 % of ANNNNAAN 8-mers.
Regarding AGATTAAT, the binding signal was 0.147 % of ANNNNAAN 8-mers with POU1 (OCT1 POU domain), 0.207 % of ANNNNAAN 8-mers with POU2 (OCT2 POU domain), 0.0901 % of ANNNNAAN 8-mers in assay [1] and 0.106 % of ANNNNAAN 8-mers in assay [2].
AGCGCAAG: the binding signal with POU1 (OCT1 POU domain) is 0.013 % of ANNNNAAN 8-mers; with POU2 (OCT2 POU domain), 0.0121 % of ANNNNAAN 8-mers; in assay [1] it was 0.0144 % of ANNNNAAN 8-mers; in assay [2] it was 0.0165 % of ANNNNAAN 8-mers.
Take AGGTAAAA: the binding signal with POU1 (OCT1 POU domain) is 0.129 % of ANNNNAAN 8-mers; with POU2 (OCT2 POU domain) it was 0.1 % of ANNNNAAN 8-mers; in assay [1], 0.146 % of ANNNNAAN 8-mers; in assay [2], 0.085 % of ANNNNAAN 8-mers.
On to ATTATAAA, for which the binding signal is 0.152 % of ANNNNAAN 8-mers with POU1 (OCT1 POU domain), 0.204 % of ANNNNAAN 8-mers with POU2 (OCT2 POU domain), 0.0691 % of ANNNNAAN 8-mers in assay [1] and 0.0801 % of ANNNNAAN 8-mers in assay [2].
On to ACCGAAAT, for which the binding signal in the assay with POU1 (OCT1 POU domain) was 0.0404 % of ANNNNAAN 8-mers; in the assay with POU2 (OCT2 POU domain), 0.0426 % of ANNNNAAN 8-mers; in assay [1] it was 0.0437 % of ANNNNAAN 8-mers; in assay [2], 0.0479 % of ANNNNAAN 8-mers.
In the case of AACTGAAT, the binding signal with POU1 (OCT1 POU domain) is 0.0885 % of ANNNNAAN 8-mers; with POU2 (OCT2 POU domain), 0.108 % of ANNNNAAN 8-mers; in assay [1], 0.0562 % of ANNNNAAN 8-mers; in assay [2] it was 0.0735 % of ANNNNAAN 8-mers.
Take ACGCTAAC: the binding signal with POU1 (OCT1 POU domain) was 0.0118 % of ANNNNAAN 8-mers; with POU2 (OCT2 POU domain), 0.0121 % of ANNNNAAN 8-mers; in assay [1] it was 0.0133 % of ANNNNAAN 8-mers; in assay [2], 0.0157 % of ANNNNAAN 8-mers.
As for ATTACAAC, the binding signal is 0.0313 % of ANNNNAAN 8-mers with POU1 (OCT1 POU domain), 0.042 % of ANNNNAAN 8-mers in the assay with POU2 (OCT2 POU domain), 0.0258 % of ANNNNAAN 8-mers in assay [1] and 0.0223 % of ANNNNAAN 8-mers in assay [2].
For AAACGAAA, the binding signal in the assay with POU1 (OCT1 POU domain) is 0.0568 % of ANNNNAAN 8-mers; with POU2 (OCT2 POU domain) it was 0.0558 % of ANNNNAAN 8-mers; in assay [1], 0.0644 % of ANNNNAAN 8-mers; in assay [2], 0.052 % of ANNNNAAN 8-mers.
For ACGTAAAA, the binding signal was 0.0648 % of ANNNNAAN 8-mers in the assay with POU1 (OCT1 POU domain), 0.0529 % of ANNNNAAN 8-mers in the assay with POU2 (OCT2 POU domain), 0.0823 % of ANNNNAAN 8-mers in assay [1] and 0.0537 % of ANNNNAAN 8-mers in assay [2].
With AGATTAAG, the binding signal with POU1 (OCT1 POU domain) is 0.0656 % of ANNNNAAN 8-mers; with POU2 (OCT2 POU domain), 0.088 % of ANNNNAAN 8-mers; in assay [1], 0.0581 % of ANNNNAAN 8-mers; in assay [2], 0.0619 % of ANNNNAAN 8-mers.
As for AGACAAAG, the binding signal with POU1 (OCT1 POU domain) was 0.0404 % of ANNNNAAN 8-mers; with POU2 (OCT2 POU domain), 0.0374 % of ANNNNAAN 8-mers; in assay [1], 0.0558 % of ANNNNAAN 8-mers; in assay [2] it was 0.0248 % of ANNNNAAN 8-mers.
With ACCTGAAA, the binding signal is 0.0183 % of ANNNNAAN 8-mers in the assay with POU1 (OCT1 POU domain), 0.0247 % of ANNNNAAN 8-mers with POU2 (OCT2 POU domain), 0.0215 % of ANNNNAAN 8-mers in assay [1] and 0.019 % of ANNNNAAN 8-mers in assay [2].
